Marburg entry inh – qHTS for inhibitors of binding or entry into cells for Marburg Virus; AID 540276, 2011; 1.8% of 300,000 active; Marburg virus pseudotyped entry inhibition, cell reporter; Potency, µM (highest dose often 37.8 µM), without a hit: at the top dose activity change, negative = inhibition, hits mostly inhibitors; calls by dose curve; tested in HEK293 cells; also: potency is read from the fitted curve at half-maximal effect; % is scaled to controls: 0 for no effect and ±100 for the full control effect
HCV inhibitor – qHTS Assay for Inhibitors of Hepatitis C Virus (HCV); Huh7.5.1 HCVcc-Cre infection, luciferase reporter, 44 h; Potency, µM (series often up to 41.8 µM), for inactives: at the highest dose activity change, negative = inhibition, usual class: inhibitors; 3.4% of 340,000 active; AID 651820, 2012; active = well fitted inhibition curve with a large enough effect; inconclusive = small, poorly fitted or top-dose-only effect, or another doubt; inactive = no such curve, though single readings can be large or run the other way; also: potency is read from the fitted curve at half-maximal effect; % is scaled to controls: 0 for no effect and ±100 for the full control effect
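Seed cells (1,000/well) for 4 h; treat with compound and infect with HCVcc-Cre, moi about 0.5. Incubate 44 h, then detect luciferase activity.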
Lassa entry inh – qHTS for Inhibitors of binding or entry into cells for Lassa Virus | Lassa virus pseudotype entry inhibition, cell reporter | Potency, µM (series often up to 37.9 µM), for the others: at the highest dose activity change, negative = inhibition, usual class: inhibitors | 1.2% of 300,000 active | AID 540256, 2011; calls by dose curve; tested in HEK293 cells; also: potency is read from the fitted curve at half-maximal effect; % is scaled to controls: 0 for no effect and ±100 for the full control effect; nearly all actives have a fitted effect of over 50% in size
SARS PLpro yeast – qHTS of Yeast-based Assay for SARS-CoV PLP | S. cerevisiae expressing SARS-CoV PLpro, growth rescue | Potency, µM (doses to about 32.9 µM), inactives show at the top dose activity, positive = growth rescue, most hits filed as activators | 0.19% of 330,000 active | AID 485353, 2010; calls by dose curve; also: potency is read from the fitted curve at half-maximal effect; 0% is about no effect; nearly all actives have a fitted effect of over 55% in size
HCMV antiviral – qHTS Assay for inhibitors of the human cytomegalovirus (HCMV). HFF cells, HCMV-luciferase reporter, 72 h; hits give low values. activity change, negative = inhibition, % at 57.5 µM. 4.5% of 410,000 active; in the data active = activity change below about -60%; inconclusive = no clear call, values can overlap the other calls; inactive = above about -39%; also: % is scaled to controls: 0 for no effect and ±100 for the full control effect
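HFF cells seeded 16 h at 37C, treated with compounds, infected with luciferase-reporter HCMV at MOI 1 PFU/cell; luciferase read at 72 h post infection, normalized to buffer-only and Salinomycin controls.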
FMDV antiviral – High Throughput Screening for Foot and Mouth Disease Virus Antivirals | FMDV antiviral cell-based qHTS | 1.2% of 410,000 active | Potency, µM (series often up to 57.9 µM), for the others: at the top dose activity change, negative = inhibition, hits mostly inhibitors; calls by dose curve; tested in HEK293T cells; also: read-out not given here; potency is read from the fitted curve at half-maximal effect; % is scaled to controls: 0 for no effect and ±100 for the full control effect; nearly all actives have a fitted effect of over 45% in size
* marks the source's active call; other numbers are inactive results; ? = inconclusive; · = no result given; + = active, no number; [ ] = remark or other dose. Most compounds without a hit are left out; they make up all but 8% or so of the library.

SMILES	Marburg entry inh	HCV inhibitor	Lassa entry inh	SARS PLpro yeast	HCMV antiviral	FMDV antiviral
c1ccc(-c2[nH]ncc2-c2ccnc3ccccc23)nc1	·	·	·	·	·	-10.3%
Cc1ccc(S(=O)(=O)N2CCOCC2)cc1NC(=O)COC(=O)CSc1ccc(Br)cc1C	4.3%	9.9%	2.9%	4.8%	-96.0*	2.2%
CCCCn1c(-c2ccc(C(C)(C)C)cc2)nc2cc3[nH]c(=O)c(C(C)C)nc3cc21	·	-12.6%	·	-12.1%	12.0	35.5µM*
O=C(O)C(Oc1ccc2c3c(c(=O)oc2c1)CCC3)c1ccccc1 (stereo not given)	9.7%	4.2%	-5.2%	-3.0%	-101.0*	-2.6%
CCN1CCN(/C=N/c2nc3c(s2)CCCC3)CC1	5.8µM*	?	?	0.7%	-68.9*	·
c1ccc(-c2ccccc2-c2nc(-c3cccnc3)no2)cc1	?	11.2µM*	0.3%	-4.5%	-15.8	-6.6%
COc1ccc(NC(=O)Cc2ccccc2F)cc1S(=O)(=O)N1CCCCC1	·	?	·	-5.1%	-17.8	20.5%
c1ccc(CN2CCN(c3ncnc4c3cnn4-c3ccccc3)CC2)cc1	·	·	?	·	25.2	?
CCOC(=O)N1CCC(NC(=O)c2ccc3c(c2)N(Cc2ccccc2)C(=O)c2ccccc2S3(=O)=O)CC1	4.9%[46.1 µM]	·	-14.2%[46.1 µM]	·	?	-4.1%
COc1ccc(CCN(C)C(=O)COc2ccc(C(=O)c3ccccc3)cc2)cc1OC	-2.6%	?	9.1%	-0.2%	-0.2	-21.0%
O=c1c2ccccc2nc(COc2ccccc2)n1/N=C/c1ccc(O)cc1O	·	?	·	?	-95.9*	-14.8%
Cc1ccc(S(=O)(=O)N[C@H]2CC[C@@]34CCCN3C(=O)CCC[C@H]4[C@H]2Cc2ccccc2)cc1	·	·	·	·	-18.4	·
C=C(C)CSc1cc(C)nc2c(-c3ccccc3)c(C)nn12	·	?	·	-2.6%	-84.8*	-1.0%
CSc1nn(Cc2ccccc2C)c(NC(C)=O)c1S(=O)(=O)c1ccc(C)cc1	·	·	2.6%[46.1 µM]	·	-1.0	-11.9%
Cn1c(CNC(=O)CSc2n[nH]c(-c3ccccc3)n2)nc2ccccc21	·	·	15.0%[46.1 µM]	·	-7.6	0.6%
CCc1ccc(C(=O)CC2(O)C(=O)N(CCc3ccccc3)c3ccc(Cl)cc32)cc1 (stereo not given)	?	·	?	·	-28.0	-10.8%
Cc1ccc(OCCCCNC(C)(C)C)c([N+](=O)[O-])c1	15.8µM*	?	-1.1%	4.7%	-13.2	-21.3%
Oc1c(N=NC(=S)Nc2ccccc2F)c2ccccc2n1Cc1ccccc1	·	?	·	-1.4%	-20.1	-18.8%
O=C(N/N=C/c1cccc(Oc2ccccc2)c1)c1ccccc1Br	?	11.2µM*	6.51µM*	-18.7%	-90.8*	·
C[C@H](CO)N1C[C@H](C)[C@@H](CN(C)CC2CC2)Oc2c(NC(=O)Cc3ccccc3)cccc2C1=O	·	3.16µM*	·	-3.3%	?	35.9%
Cc1cc(O)c(C(=O)/C=C/c2cccc([N+](=O)[O-])c2)c(=O)o1	?	-7.5%	12.0%[46.1 µM]	1.8%	-18.5	17.8µM*
COC(=O)c1ccc2c(=O)n(CCCCCC(=O)O)c(=S)[nH]c2c1	-12.5%	13.2%	?	?	-62.6*	?
O=c1c2ccccc2nc2c3ccccc3c(NCc3ccco3)nn12	3.0%	?	6.1%	15.8%	8.6	-9.4%
CC(=O)c1ccc2noc(-c3ccccc3)c2c1	-2.9%[46.1 µM]	?	-2.0%[46.1 µM]	-2.0%	-27.3	-3.1%
C=CCn1c(-c2ccccc2)c[nH]c1=S	2.7%	14.1%	20.8%	8.3%	98.8	60.9%
O=C(CCC1N=C2c3ccccc3N=C(SCc3ccc(F)cc3)N2C1=O)NCc1ccc(F)cc1 (stereo not given)	·	·	-3.0%[46.1 µM]	·	28.2	-33.4%
COCC(C)n1c(C)cc(C(=O)COC(=O)c2cccn2C)c1C (stereo not given)	·	?	·	-1.3%	-75.9*	?
Cc1ccc(NC(=O)Cc2ccc(-n3c(C)nc4cccnc43)cc2)c(Cl)c1	·	·	6.7%[46.1 µM]	·	+	15.8µM*
CCOC(=O)c1c(NC(C)=O)sc2c(OCCN(CC)CC)c(Br)ccc12	·	12.6µM*	·	0.6%	?	-3.1%
